Experimental data: PubChem BioAssay (NCI)
This is part of a sample that, as a whole, favours compounds with a hit. Of some 83,000 tested, about 20% had one in any assay.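 Single-concentration screen, 48 h exposure, 96-well plates. Endpoint: percent growth. Below 10 = active.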 Values without a mark were called inactive. Calls of active or inactive are those of the source.

Each compound was assayed on HL-60(TB) leukemia (assay: NCI-60 one-dose screen, 48 h (100 = growth as untreated, 0 = no growth, -100 = all killed)). Conditions: 10 µM unless noted.

| Structure (SMILES) | growth |
| --- | --- |
| CC[C@@]12C=CCN3CC[C@]4(c5cc(NC(=O)COc6cc(OCC(=O)Nc7cc8c(cc7OC)N(C)[C@H]7[C@@](O)(C(=O)OC)[C@H](OC(C)=O)[C@]9(CC)C=CCN%10CC[C@]87[C@@H]%109)cc7oc(-c8ccccc8)cc(=O)c67)c(OC)cc5N(C)[C@@H]4[C@](O)(C(=O)OC)[C@H]1OC(C)=O)[C@H]32 | 88.2% |
| COc1cccc2c1C(=O)c1c(O)c3c(c(O)c1C2=O)C[C@@](O)(C(=O)COC(=O)c1cccnc1)C[C@@H]3OC1CC(N)C(O)C(C)O1 (stereo partly specified) | -27% (active) |
| C#CCn1cc(C=C2C(=O)NC(=O)NC2=O)c2cc(Cl)ccc21 | 59.9% |
| CCCCCCCCCCCCCCCCOCCCOP(=O)(O)C1CCCN(O)C1=O (stereo unspecified) | -13.6% (active) |
| C/C(CC(C)C)=N/NC(N)=S | 86.5% |
| CN1CCN(c2ccc3nc(-c4[nH]ncc4Nc4ncnc5[nH]ccc45)[nH]c3c2)CC1 | -28.6% (active) |
| CCCCCCCCCCCCCCCCN=C(CC(=O)O)C(=O)O | 72.6% |
| CCc1ccccc1-n1c(-c2ccc(OC)cc2)cc(-c2ccc(OC)cc2)c(C#N)c1=O | 121% |
| NC(=N\N=C/c1ccccc1[N+](=O)[O-])/C(N)=N\N=C/c1ccccc1[N+](=O)[O-] | 105% |
| CCOC(=O)c1cc2c(n1Cc1cc(OC)c(OC)c(OC)c1)-c1nc(N)sc1CCC2 | 13.2% |
| COc1cc(C(=O)/C=C/c2ccc(N3CCN(C)CC3)cc2)cc(OC)c1OC | 98.2% |
